Compound activity deposited in PubChem BioAssay by several laboratories.
aDG glyco act = activators of alpha-DG glycosylation, primary screen, uHTS, Pro5-aDG cells, AlphaScreen. alpha-DG glycosylation AlphaScreen (IIH6); 0% Pro5, 100% B10-LARGE cell signal. activation, % at 10 µM. actives 0.22% (n = 360,000);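 active means activation of at least 8% versus controls, or a plate z-score of at least 8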;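 further: Pro5 are CHO cells carrying HIG-tagged alpha-DG that lacks glycosylation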
LGR2 antag = inhibitors of bursicon-induced LGR2 CRE-luciferase signal, primary screen, cell-based, HEK293, CRE-luciferase reporter, bursicon stimulation. Drosophila bursicon receptor LGR2 (rickets). inhibition, % at 9.99 µM. actives 0.35% (n = 380,000). bursicon-stimulated, 4 h;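 active means drop in luminescence signal, shown as inhibition above about 50% in the replicate tests, limit read from the data, passing the limit was not always enough; inconclusive means probably only some replicates passing the limit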;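 further: agonist challenge used bursicon conditioned medium at about half maximal strength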
HSP90 refold inh = HSP90 inhibitors, primary screen, cell lysate, luminescence. Rabbit reticulocyte lysate, luciferase refolding luminescence, 3 h. actives 0.91% (n = 290,000). Heat shock protein HSP 90 (rabbit reticulocyte lysate; luciferase refolding). AID 1789, 2009. inhibition, % at 5.6 µM;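 active means inhibition above the screen-wide mean plus 3 SD, computed separately per campaign, cut at about 16% in these data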;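 further: 0% = DMSO wells and 100% = 60 µM geldanamycin wells; inhibitors lower the luminescence because luciferase stays unfolded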
TWEAK Fn14 block = inhibitors of TWEAK-Fn14 signaling, primary screen, luciferase reporter cells, uHTS; actives 2% (n = 360,000); TWEAK-stimulated Fn14 reporter cells, luciferase luminescence, 8 h; AID 1159606, 2016; inhibition, % at 10 µM; in the data active means inhibition above about 50%
EBV LMP1 NFkB = EBV LMP1-driven NF-kappaB luciferase reporter inhibitors, primary screen, cell-based, luminescence, single point; LMP1-induced NF-kappaB luciferase reporter cells; inhibition, % at 12.5 µM; actives 0.69% (n = 350,000); AID 504558, 2011; in the data active means inhibition above about 41%; inconclusive means no clear call, values can overlap the other calls;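 further: 0% = neutral control wells and 100% = reference inhibitor control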
TROY NFkB inh = inhibitors of TROY-driven NF-kB signaling, primary screen, Q293 LMP1-TROYcd cells, NF-kB luciferase, uHTS; Q293 LMP1-TROYcd NF-kB luciferase reporter, 4 h; inhibition, % at 10 µM; actives 0.98% (n = 360,000); AID 1347056, 2019;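 active means compounds whose plate-normalised and pattern-corrected inhibition of the luciferase reporter signal at the single screening dose is 50% or more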
HSP90 confirm = HSP90 inhibitors, confirmation, cell lysate, luminescence; rabbit reticulocyte lysate, luciferase refolding luminescence, 3 h; shares compounds with HSP90 refold inh; actives 64% (n = 2,300); inhibition, % at 5.9 µM; in the data active means inhibition above about 18%;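 further: 0% = vehicle wells and 100% = reference inhibitor wells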
FLuc counter = firefly luciferase inhibitors, HSP90 counter-screen, confirmation, artefact control for HSP90 inhibitor project, biochemical, luminescence, triplicate. purified native firefly luciferase. actives 48% (n = 2,300). inhibition, % at 5.9 µM. shares compounds with HSP90 refold inh;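 active means inhibition above the mean inhibition of all tested sample wells plus 3 SD, cut at about 10% in these data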;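 further: 0% = DMSO with luciferase and 100% = wells lacking luciferase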
Starred values were filed as active, the others as inactive; ? = inconclusive; / = no result shown. Hits are enriched below; roughly 2.6% of the tested compounds scored in any of these assays.

SMILES | aDG glyco act | LGR2 antag | HSP90 refold inh | TWEAK Fn14 block | EBV LMP1 NFkB | TROY NFkB inh | HSP90 confirm | FLuc counter
O=C(N/C(=C\c1cccs1)C(=O)N1CCCCCC1)c1ccccc1 | 0 | -10 | 31* | -22 | -3 | 1 | -1 | -20
Cc1ccc(OCC(=O)Nc2ccc(S(=O)(=O)N3CCOCC3)cc2)c(C)c1 | 0 | -1 | 20* | -14 | 3 | 6 | 7 | 2
COc1ccc(-n2c(C)cc(-c3csc(NC(=O)c4ccc(S(=O)(=O)N(C)C)cc4)n3)c2C)cc1 | 3 | 0 | 20* | -11 | 14 | 12 | 39* | -6
CCCN(C)C[C@H]1Oc2cc(C#Cc3ccccn3)ccc2S(=O)(=O)N([C@H](C)CO)C[C@H]1C | / | -27 | / | / | / | / | / | /
Cc1c(/C(O)=C2\C(=O)C(=O)N(CCN(C)C)C2c2ccccc2)cnn1-c1ccccc1 (configuration not stated) | 0 | / | 27* | 57* | 18 | 44 | 12 | -8
Nc1nc2ccccc2n1C(=O)c1ccccc1 | 0 | 33 | 27* | 78* | ? | 35 | 59* | 42*
C[C@H](CO)N1C[C@H](C)[C@@H](CN(C)C(=O)c2cccc(F)c2)Oc2cc(-c3ccncc3)ccc2S1(=O)=O | / | -11 | / | / | / | / | / | /
O=C1NC[C@@H](c2ccccc2)OC(=O)[C@H](Cc2ccc(F)cc2)C/C=C\C[C@H]1CC(=O)N(CCO)Cc1ccccc1 | 0 | -4 | / | 15 | 1 | 13 | / | /
Cc1cnc(NC(=O)C2COc3ccccc3O2)s1 (configuration not stated) | 0 | / | 46* | 95* | 26 | 60* | 70* | 70*
CS(=O)(=O)Nc1ccc2c(c1)[C@H]1C[C@H](CC(=O)N3CCOCC3)O[C@@H](CO)[C@H]1O2 | / | -3 | / | / | / | / | / | /
CSc1nc(N)nc2c1ncn2CC(=O)NCc1ccc2c(c1)OCO2 | 0 | 7 | / | -8 | 26 | -1 | / | /
C[C@H]1CN([C@@H](C)CO)C(=O)c2cc(NC(=O)CCCN(C)C)ccc2O[C@@H]1CN(C)Cc1ccc(Oc2ccccc2)cc1 | / | -29 | / | / | / | / | / | /
CC(C)CC#Cc1ccc2c(c1)O[C@@H](CN(C)Cc1ccccc1F)[C@H](C)CN([C@H](C)CO)S2(=O)=O | / | -13 | / | / | / | / | / | /
CCOC(=O)c1ccc(COc2ccc(C(C)C)cc2)o1 | 0 | -132 | 33* | -21 | -39 | -83 | 71* | -13
C=COC(=O)CSc1nc(-c2cccs2)ccc1C#N | 0 | -96 | 33* | -36 | -21 | -53 | -3 | -13
Oc1sc(C=Nc2ccccc2)c2ccccc12 | 0 | / | 3 | -47 | -70 | -4 | / | /
Cc1ccccc1-c1cnc2c(c1)C(=O)N([C@@H](C)CO)C[C@H](C)[C@H](CN(C)C(=O)c1ccc(F)cc1)O2 | / | 8 | / | / | / | / | / | /
Cc1ccc(C(=O)CCS(=O)(=O)c2ccc(F)cc2)cc1 | 2 | 4 | 38* | 4 | 5 | 3 | 58* | 79*
O=C1c2ccccc2C2=Nc3ccccc3SC(c3ccc(Cl)cc3)C12 (configuration not stated) | 0 | 18 | -3 | 39 | -8 | 37 | / | /
O=C1c2ccccc2C(=O)N1CCCn1c2ccc(Cl)cc2c2nc3ccccc3nc21 | 0 | 6 | / | -4 | -33 | -27 | / | /
COc1ccccc1C(=O)Nc1nc2ccccc2[nH]1 | 0 | 103* | 98* | 107* | 88* | 89* | 97* | 92*
O=C1CCCCC1Sc1nnc(-c2ccc3c(c2)OCO3)o1 (configuration not stated) | 0 | / | 75* | 104* | 56* | 87* | 93* | 79*
Cc1cc(C(=O)COC(=O)c2cccn2C)c(C)n1Cc1ccco1 | 2 | 53* | 40* | 74* | -1 | 76* | 66* | 66*
